Results reported in PubChem BioAssay (Tox21).
Records with an inconclusive call do not appear. A call without a number means that no potency is given here. A number with no mark means an inactive call. Calls of active or inactive are those of the source. The call rests on the fitted dose curve; in most records, active means well fitted cell-killing curve with a large enough effect in the repeat runs; inconclusive means weak or mixed curves, or effect the other way; inactive means flat fitted curve, though single readings scatter.

Test: qHTS RealTime-Glo MT Cell Viability Assay in HepG2 cells - 0 hour (AID 1224889); further: nearly all actives have a fitted effect of over 50% in size
Details: RealTime-Glo luminescence; series mostly up to 76.8 µM
From the text: U.S. Tox21 Program National Center for Advancing Translational Sciences [NCATS] NIH Chemical Genomics Center [NCGC] U.S. Environmental Protection Agency [EPA] National Institutes of Environmental Health Sciences [NIEHS] National Toxicology Program [NTP] U.S. Food and Drug Administration [FDA] Tox21 Assay Overview: Measure of cell viability is critical in the cell-base assay. Analysis of cell viability is necessary for the characterization of cell responses to cytotoxic drugs and environmental stress. A RealTime-Glo MT Cell Viability Assay to monitor cell viability in real time of continues cell culture during 40 hours of compound treatment was used to screen Tox21 10K library compounds in HepG2 cells. The RealTime-Glo MT Cell Viability Assay is a nonlytic, homogeneous, bioluminescent method to measure cell viability in real time using a simple, plate-based method. The assay involves adding NanoLuc luciferase and a cell-permeant prosubstrate to cells in culture. Viable cells reduce the proprietary prosubstrate to generate a substrate for NanoLuc luciferase. This substrate diffuses from cells into the surrounding culture medium, where it is rapidly used by the NanoLuc Enzyme to produce a luminescent signal. The signal correlates with the number of viable cells, making the assay well suited for cytotoxicity studies.
Tox21 Assay Protocol Summary: The mixture of HepG2 cell suspension and reagents were dispensed at 600cells/6 ul/well in 1536-well tissue culture treated black solid bottom plates using a Multidrop dispenser. After the assay plates were incubated at a 37 C/5% CO2 incubator for 5 hours, 23 nL of compounds dissolved in DMSO, positive and negative controls was transferred to the assay plate by a pintool work station. The plates were incubated at 37 C for 40 hours. The luminescence intensity were measured at 0h, 8h, 16h, 24h, 32h and 40h time points using ViewLux plate reader during compound treatment.

Row | Structure (SMILES) | Potency | activity change, negative = cytotoxicity
1 | Cc1c(O)cccc1O | inactive | 
2 | OCCOc1ccc(OCCO)cc1 | inactive | 
3 | Cc1cc(O)cc2c1O[C@](C)(CCC[C@H](C)CCC[C@H](C)CCCC(C)C)CC2 | inactive | 
4 | FC(F)OC(Cl)C(F)(F)F (stereo not given) | inactive | 
5 | CN1CC(=O)NC1=N | inactive | 
6 | CN1N=C(C(N)=O)CCC1=O | inactive | 
7 | c1ccc(CC2=NCCN2)cc1 | inactive | 
8 | C[C@H]1C[C@@H](O)CC(C)(C)C1 | inactive | 
9 | COC(C)(C)CCCC(C)CC=O (stereo not given) | inactive | 
10 | CC(=O)Nc1c(I)cc(I)c(C(=O)O)c1I | inactive | 
11 | CCCCCCCCCCCC | inactive | 
12 | CCCc1cc(C(N)=S)ccn1 | inactive | 
13 | CCN1CCC[C@H]1CNC(=O)c1c(O)c(Cl)cc(Cl)c1OC | inactive | 
14 | CN(C(=O)c1c(O)c2ccccc2n(C)c1=O)c1ccccc1 | inactive | 
15 | CCOC(=O)Nc1ccc(NCc2ccc(F)cc2)nc1N | inactive | 
16 | C[C@@H]1CCN(C(=O)[C@H](CCCN=C(N)N)NS(=O)(=O)c2cccc3c2NC[C@H](C)C3)[C@@H](C(=O)O)C1 | inactive | 
17 | O=C1CCCN1C1CCCCC1 | inactive | 
18 | COC(=O)NN | inactive | 
19 | CC(C)(C)c1ccc(O)c(O)c1 | inactive | 
20 | O=C1OC(=O)C2CCCCC12 (stereo not given) | inactive | 

Row | Structure (SMILES) | Potency | activity change, negative = cytotoxicity
21 | CCCN(CCC)CCc1cccc2c1CC(=O)N2 | inactive | 
22 | CCc1nccnc1CC |  | -0.513% [at 15.8 µM]
23 | c1ccc([C@H]2CN3CCSC3=N2)cc1 | inactive | 
24 | CC(C)(c1ccc(O)cc1)c1ccc(O)cc1 | inactive | 
25 | CC(C(=O)O)c1ccc(CC2CCCC2=O)cc1 (stereo not given) | inactive | 
26 | CCCCC/C=C\CCC=O | inactive | 
27 | O=C1CCCCCCCCCCCN1 | inactive | 
28 | CC(NC(CCc1ccccc1)C(=O)O)C(=O)N1C(=O)N(C)CC1C(=O)O (stereo not given) | inactive | 
29 | CC(C)NCC(O)c1ccc(NS(C)(=O)=O)cc1 (stereo not given) | inactive | 
30 | CC(=O)c1ccccc1O | inactive | 
31 | CN1C(=O)N(C)C(O)C1O (stereo not given) | inactive | 
32 | CC(C)NC(=O)NC(C)C | inactive | 
33 | NCCc1cnc[nH]1 | inactive | 
34 | OC(CCN1CCCCC1)(c1ccccc1)C1CC2C=CC1C2 (stereo not given) | inactive | 
35 | NS(=O)(=O)c1cc(C(=O)O)cc(N2CCCC2)c1Oc1ccccc1 | inactive | 
36 | CCCCNC(=O)NCCCC | inactive | 
37 | Cc1[nH]c(=O)c(C#N)cc1-c1ccc2nccn2c1 | inactive | 
38 | COc1nc(N)nc2c1ncn2[C@@H]1O[C@H](CO)[C@@H](O)[C@@H]1O | inactive | 
39 | CCOC(=O)CC(C)=O | inactive | 
40 | CCN(Cc1ccncc1)C(=O)C(CO)c1ccccc1 (stereo not given) | inactive | 
